Experimental data from the supplement of paper PMC3334620.
In all, about 33,000 sequences were measured (“E-score (-0.5 to 0.5)”: median about -0.035, highest 2% from about 0.34 on). For the sample, the highest values were picked, then their nearest neighbours and some sequences at random.

Target: T1, Mot3 (UniProt P54785)
T1 sequence: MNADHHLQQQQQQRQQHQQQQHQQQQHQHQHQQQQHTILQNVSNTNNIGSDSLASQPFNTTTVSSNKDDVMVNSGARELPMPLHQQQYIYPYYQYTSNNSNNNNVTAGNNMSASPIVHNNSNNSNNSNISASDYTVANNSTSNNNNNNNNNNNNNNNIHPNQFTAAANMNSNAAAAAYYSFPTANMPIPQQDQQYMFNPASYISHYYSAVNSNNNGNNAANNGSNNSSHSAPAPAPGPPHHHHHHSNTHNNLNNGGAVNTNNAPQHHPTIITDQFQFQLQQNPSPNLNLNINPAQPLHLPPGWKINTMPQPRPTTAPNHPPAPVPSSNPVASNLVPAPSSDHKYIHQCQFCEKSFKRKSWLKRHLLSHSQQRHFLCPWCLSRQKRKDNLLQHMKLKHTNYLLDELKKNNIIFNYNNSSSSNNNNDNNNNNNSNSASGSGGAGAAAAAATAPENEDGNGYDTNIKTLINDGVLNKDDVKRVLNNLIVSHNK
Assay: PBM E-score (8-mer binding enrichment) (E-score (-0.5 to 0.5)); higher = stronger / more preferred TF binding
Conditions: protein concentration: 200 nM; construct: GST-full length
Procedure: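 Universal 'all 10-mer' protein binding microarrays (Agilent AMADID 015681) probed with GST-tagged S. cerevisiae TFs (full-length or DBD) made by in vitro transcription/translation (PURExpress), about 100-200 nM. Bound TF was detected with fluorescent anti-GST. Each ungapped 8-mer (which stands for itself and its reverse complement) is scored by the PBM enrichment score (E-score), a modified Wilcoxon-Mann-Whitney statistic from -0.5 to +0.5, computed with the Universal PBM Analysis Suite. Scale: above 0.35 generally sequence-specific binding.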

Sequence | PBM E-score
CAGTTGTA | 0.00216
AGCATGTC | 0.218
ATTTAGGC | 0.339
GTAGGAGA | -0.184
CTTGGATA | -0.039
ATCGGCGG | -0.342
AGAGGCAG | -0.133
ACAAAGGC | 0.36
TACACAAA | 0.369
CCGTGTGA | 0.277
ACCATGTG | 0.0765
GGCACGCC | 0.237
CGGACAAC | -0.0115
ACTGTGCC | 0.265
ACCGTGCC | 0.336
CAGTTAGC | -0.274
CCGTTGTA | 0.125
TGTTATAA | 0.35
AGTGCGAT | -0.00843
GGTGGGCA | 0.0151
CGAAGGAA | 0.39
CTACACTA | 0.135

Sequence | PBM E-score
CTCATGTA | 0.359
CAGGAAAG | 0.432
CTGTATTC | 0.185
AGTACCAA | 0.013
TGTACACA | 0.34
GTTCCTTA | 0.428
AAGACGCA | -0.0452
CACGTGAA | 0.183
CTCGCCAA | -0.0783
TGTCGACA | 0.111
GATTACAC | 0.419
ACCTTGCT | -0.0444
GGGTAAAA | 0.112
CGGCACTC | -0.251
GTGTATAA | 0.343
ACGTACGG | -0.163
GGGCATAC | -0.186
ACGCCTAC | 0.0133
CTTGCATC | -0.16
CGCCACCC | -0.0907
CCGGGTCC | -0.279
ACTAGGCG | 0.168

Sequence | PBM E-score
CACCAGAG | -0.0278
CCCCTTGC | -0.152
GTTGCCCA | 0.103
ACTTCTGA | -0.101
AAGCAAGC | -0.162
AGAGGCGA | -0.227
AGTTAGAG | -0.21
GACTGATA | -0.216
CTTACGCA | 0.301
GATGTACA | 0.259
GATGTCAA | 0.144
ACTATGTG | 0.0709
GGCACGAC | 0.36
ACAACTAA | 0.183
GCTTGGCA | -0.105
CGAAGGCC | -0.0438
CGACTTAC | -0.127
CCGTGTCA | 0.277
GACCTGAA | -0.107
CTAGACAC | 0.0958
CGGGGGGC | -0.295
CGGAGGCA | 0.375

Sequence | PBM E-score
TAGTGACA | 0.124
ACTTGCCG | -0.189
AACCCACA | 0.0686
ACCGGTGA | -0.16
ATATGTGA | 0.197
ACCTGAAC | 0.0861
GTAGGTGA | 0.0361
GCGGACAC | -0.3
CAAGTAGG | 0.105
TAGGCAGA | 0.136
GGGTACCA | -0.0217
CATGTAAC | 0.382
GAATACTC | -0.0747
CGGCAAGC | -0.0333
ACACAGCG | 0.318
AGGTACGC | 0.444
GCATAGGC | 0.166
ATATGACG | 0.0195
CTTCTCAC | -0.125
ATGGCAAC | -0.0341
